“And” between values parts separate entries of the source, which are not always exact repeats. Equal entries are not always repeated. The whole screen tested about 5,500 compounds, of which about 2,000 (36%) were called active. About 18% were inconclusive and are not listed. Cut-off read from the data, not from the text of the source: active = normalized growth mostly below about 0.91 (no sharp cut-off); inconclusive = no clear call, values can overlap the other calls; inactive = mostly above about 0.92. The list shows a part of the results.
Assay: chemical genetic growth profiling, strain panel (AID 1159580);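 note: tested at 20 µM; growth read once vehicle control cultures reached saturation at 30 °C; 1 = growth at the plate median or of vehicle wells; lower values mean less growth of the strain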
Details: S. cerevisiae deletion strains, growth OD

Measured: normalized growth

C[C@H](N)[C@H](O)c1cccc(O)c1
inactive: locus YAL021C, strain ccr4, hits give low values 1 | locus YAL026C, strain drs2, hits give low values 1.01 | locus YAL030W, strain snc1, hits give low values 1 | locus YBL061C, strain skt5, hits give low values 1.01 | locus YBR009C, strain hhf1, hits give low values 1.02 | locus YBR021W, strain FUR4, hits give low values 1.04 | locus YBR023C, strain chs3, hits give low values 1.02 | locus YBR171W, strain sec66, hits give low values 1.02 | locus YBR229C, strain ROT2, hits give low values 0.992 | locus YBR231C, strain swc5, hits give low values 1 | locus YBR279W, strain paf1, hits give low values 1.01 | locus YCL011C, strain gbp2, hits give low values 1 | locus YCL016C, strain dcc1, hits give low values 1.02 | locus YCL029C, strain bik1, hits give low values 0.985 | locus YCL061C, strain MRC1, hits give low values 1.01 | locus YCL069W, strain vba3, hits give low values 0.994 | locus YCR088W, strain abp1, hits give low values 1 | locus YDL005C, strain med2, hits give low values 1.01 | locus YDL035C, strain GPR1, hits give low values 0.983 | locus YDL040C, strain nat1, hits give low values 1 | locus YDL074C, strain BRE1, hits give low values 1.04 | locus YDL101C, strain DUN1, hits give low values 0.997 | locus YDL185W, strain tfp1, hits give low values 0.957 | locus YDL192W, strain arf1, hits give low values 0.99 | locus YDR001C, strain nth1, hits give low values 0.999 | locus YDR069C, strain doa4, hits give low values 1.01 | locus YDR101C, strain arx1, hits give low values 1 | locus YDR137W, strain rgp1, hits give low values 1.03 | locus YDR150W, strain NUM1, hits give low values 0.981 | locus YDR159W, strain sac3, hits give low values 1.03 | locus YDR162C, strain NBP2, hits give low values 0.986 | locus YDR195W, strain ref2 1 | locus YDR297W, strain sur2, hits give low values 1 | locus YDR318W, strain mcm21, hits give low values 0.997 | locus YDR334W, strain swr1, hits give low values 0.999 | locus YDR335W, strain msn5, hits give low values 0.994 | locus YDR388W, hits give low values 0.987 | locus YDR392W, strain spt3, hits give low values 1.02 | locus YDR502C, strain sam2, hits give low values 1 | locus YEL003W, strain gim4, hits give low values 1.01 | locus YEL037C, strain rad23, hits give low values 1 | locus YEL061C, strain CIN8 (second series), hits give low values 0.992 | locus YEL061C, strain CIN8, hits give low values 0.988 | locus YER015W, strain faa2, hits give low values 1.01 | locus YER016W, strain bim1, hits give low values 1.01 | locus YER110C, hits give low values 0.973 | locus YER111C, strain swi4, hits give low values 1 | locus YER155C, strain BEM2 (second series), hits give low values 0.995 | locus YER155C, strain BEM2, hits give low values 1.01 | locus YER167W, strain BCK2, hits give low values 0.989 | locus YFR010W, strain ubp6, hits give low values 1.01 | locus YGL078C, strain dbp3, hits give low values 0.995 | locus YGL086W, strain mad1, hits give low values 1.01 | locus YGL167C, strain pmr1, hits give low values 1.02 | locus YGL173C, strain kem1, hits give low values 1.01 | locus YGL227W, strain vid30, hits give low values 1 | locus YGL240W, strain doc1, hits give low values 1.01 | locus YGL248W, strain PDE1, hits give low values 1.02 | locus YGL253W, strain hxk2, hits give low values 1.01 | locus YGR078C, strain PAC10, hits give low values 1.01 | locus YGR135W, strain pre9, hits give low values 0.942 | locus YGR252W, strain gcn5, hits give low values 1.04 | locus YHR013C, strain ard1, hits give low values 1.02 | locus YHR027C, strain rpn1, hits give low values 1.02 | locus YHR030C, strain SLT2, hits give low values 0.979 and 1.02 | locus YHR079C, strain IRE1 (second series), hits give low values 0.999 | locus YHR079C, strain IRE1, hits give low values 1.02 | locus YHR094C, strain hxt1, hits give low values 0.979 | locus YHR129C, strain ARP1, hits give low values 0.997 | locus YHR142W, strain chs7, hits give low values 1 | locus YHR200W, strain rpn10, hits give low values 0.987 | locus YIL066C, strain RNR3, hits give low values 1 | locus YIL073C, strain SPO22, hits give low values 0.828 | locus YIL125W, strain kgd1, hits give low values 0.988 | locus YIR030C, strain dcg1, hits give low values 0.982 | locus YJL092W, strain hpr5, hits give low values 1.01 | locus YJL095W, strain BCK1 (second series), hits give low values 1.01 | locus YJL095W, strain BCK1, hits give low values 1.01 and 1.04 | locus YJL115W, strain asf1, hits give low values 1.01 | locus YJL129C, strain trk1, hits give low values 0.995 | locus YJL134W, strain LCB3, hits give low values 0.985 | locus YJL154C, strain vps35, hits give low values 0.997 | locus YJL164C, strain tpk1, hits give low values 1.01 | locus YJL166W, strain qcr8, hits give low values 1 | locus YJL168C, strain set2, hits give low values 0.999 | locus YJL187C, strain SWE1 (second series), hits give low values 0.996 | locus YJL187C, strain SWE1, hits give low values 1.01 | locus YJR043C, strain POL32, hits give low values 1.04 | locus YJR066W, strain TOR1, hits give low values 0.991 | locus YKL009W, strain mrt4, hits give low values 0.987 | locus YKL068W, hits give low values 0.977 | locus YKL085W, strain MDH1 (second series), hits give low values 0.984 | locus YKL085W, strain MDH1, hits give low values 0.984 | locus YKL160W, strain elf1, hits give low values 1 | locus YKR001C, strain vps1, hits give low values 0.998 | locus YKR026C, strain gcn3, hits give low values 1.01 | locus YKR091W, strain srl3, hits give low values 0.998 | locus YLL001W, strain dnm1, hits give low values 1.01 | locus YLL026W, hits give low values 1 | locus YLL041C, strain sdh2, hits give low values 1.01 | locus YLR027C, strain aat2, hits give low values 1.01 | locus YLR039C, strain RIC1, hits give low values 0.968 | locus YLR058C, strain SHM2, hits give low values 0.983 | locus YLR102C, strain apc9, hits give low values 0.993 | locus YLR113W, strain HOG1, hits give low values 1.07 | locus YLR221C, strain rsa3, hits give low values 1.01 | locus YLR258W, strain gsy2, hits give low values 1 | locus YLR262C, strain YPT6 (second series), hits give low values 1.03 | locus YLR262C, strain YPT6, hits give low values 0.963 | locus YLR268W, strain sec22, hits give low values 1.01 | locus YLR320W, strain mms22, hits give low values 1.02 | locus YLR330W, strain CHS5, hits give low values 0.985 | locus YLR342W, strain FKS1 (second series), hits give low values 0.98 | locus YLR342W, strain FKS1, hits give low values 1.01 | locus YLR357W, strain rsc2, hits give low values 0.993 | locus YLR370C, strain arc18, hits give low values 1.01 | locus YLR371W, strain rom2, hits give low values 1 | locus YLR384C, strain iki3, hits give low values 1.01 | locus YLR418C, strain cdc73, hits give low values 0.983 | locus YML016C, strain PPZ1, hits give low values 0.995 | locus YML032C, strain rad52, hits give low values 1.01 | locus YML120C, strain ndi1, hits give low values 1.01 | locus YML124C, strain tub3, hits give low values 0.991 | locus YMR058W, strain fet3, hits give low values 1 | locus YMR078C, strain ctf18, hits give low values 0.985 | locus YMR125W, strain sto1, hits give low values 1 | locus YMR129W, hits give low values 1 | locus YMR205C, strain PFK2, hits give low values 1.03 | locus YMR223W, strain ubp8, hits give low values 0.971 | locus YMR231W, strain pep5, hits give low values 1.02 | locus YMR263W, strain SAP30, hits give low values 0.995 | locus YMR307W, strain GAS1, hits give low values 1 | locus YNL067W, strain RPL9B, hits give low values 1.02 | locus YNL071W, strain lat1, hits give low values 0.997 | locus YNL153C, strain GIM3, hits give low values 1.04 | locus YNL183C, strain NPR1, hits give low values 0.989 | locus YNL209W, strain ssb2, hits give low values 1.01 | locus YNL233W, strain BNI4, hits give low values 1.05 | locus YNL248C, strain rpa49, hits give low values 1.01 | locus YNL250W, strain rad50, hits give low values 0.993 | locus YNL271C, strain bni1, hits give low values 0.997 | locus YNL298W, strain CLA4, hits give low values 0.993 | locus YNL307C, strain MCK1, hits give low values 1 | locus YNL322C, strain KRE1 (second series), hits give low values 1.01 | locus YNR049C, strain mso1, hits give low values 1.01 | locus YNR052C, strain pop2, hits give low values 0.993 | locus YOL012C, strain htz1 1.01 | locus YOL147C, strain pex11, hits give low values 0.978 | locus YOR001W, strain rrp6, hits give low values 1.01 | locus YOR061W, strain CKA2, hits give low values 0.996 | locus YOR069W, strain VPS5, hits give low values 0.985 | locus YOR070C, strain gyp1, hits give low values 1.01 | locus YOR080W, strain dia2, hits give low values 1.02 | locus YOR083W, strain WHI5, hits give low values 1.01 | locus YOR106W, strain vam3, hits give low values 1.02 | locus YOR136W, strain idh2, hits give low values 1.01 | locus YOR144C, strain elg1, hits give low values 0.996 | locus YOR184W, strain ser1, hits give low values 0.989 | locus YOR231W, strain MKK1, hits give low values 1.06 | locus YOR265W, strain rbl2, hits give low values 1.01 | locus YOR270C, strain vph1, hits give low values 1.01 | locus YOR290C, strain snf2, hits give low values 1.03 | locus YOR316C, strain cot1, hits give low values 0.99 | locus YPL051W, strain arl3, hits give low values 1.01 | locus YPL055C, strain LGE1, hits give low values 1.06 | locus YPL078C, strain atp4, hits give low values 1.01 | locus YPL106C, strain sse1, hits give low values 1.03 | locus YPL240C, strain hsp82, hits give low values 1.01 | locus YPL256C, strain CLN2, hits give low values 1.04 | locus YPR119W, strain clb2, hits give low values 0.995 | locus YPR141C, strain kar3, hits give low values 0.978 | locus YPR163C, strain tif3, hits give low values 0.987 | locus YPR167C, strain met16, hits give low values 1 | strain wtn01, hits give low values 0.998

From PubChem BioAssay AID1159580 (chemical genetic matrix, 2015)
